Laboratory results reported in PubChem BioAssay (EPA / NIEHS).
Inconclusive results are not listed. Activity calls are given as the source filed them. Rule for the calls, unless noted: active = hit-call score of the fitted dose curve at least 0.9, where 1 is the maximum; inactive = score below 0.9.

Experiments:
[1] = read-out: Phosphatase and tensin (PTEN), PTEN (gene 5728); assay: LTEA_HepaRG_PTEN: Life Technologies and Expression Analysis (LTEA) Assay for Phosphatase and tensin (PTEN) using HepaRG (AID 2283523); settings: mRNA level, 48 h; actives raise or lower the signal
Procedure, shortened: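 Expression of PTEN is quantified in the human liver line HepaRG following two days of dosing (top concentration 100 uM, half-log dilutions, 0.5% DMSO). Values derive from bidirectional curve fitting relative to DMSO controls.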

[2] = read-out: solute carrier (SLC22A1), SLC22A1 (gene 6580); assay: LTEA_HepaRG_SLC22A1: Life Technologies and Expression Analysis (LTEA) Assay for solute carrier (SLC22A1) using HepaRG (AID 2283524); settings: mRNA level, 48 h; actives raise or lower the signal
Procedure, shortened: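 Transcript induction or suppression of SLC22A1 in human HepaRG cultures is scored after 48 h chemical treatment, with DMSO (0.5%) as baseline for bidirectional fitting. Concentrations span eight half-log points topping at 100 uM.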

[3] = read-out: Pyruvate Dehydrogenase Kinase 4 (PDK4), PDK4 (gene 5166); assay: LTEA_HepaRG_PDK4: Life Technologies and Expression Analysis (LTEA) Assay for Pyruvate Dehydrogenase Kinase 4 (PDK4) using HepaRG (AID 2283525); settings: mRNA level, 48 h; actives raise or lower the signal
Procedure, shortened: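 Eight-point, half-log concentration series (max 100 uM, 0.5% DMSO) applied to differentiated HepaRG cells for 48 h in duplicate. Endpoint: PDK4 mRNA induction or repression by qRT-PCR against DMSO baseline.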

[4] = read-out: Nuclear factor erythroid 2-related factor 2 (Homo sapiens) (UniProt Q16236); assay: LTEA_HepaRG_NFE2L2: Life Technologies and Expression Analysis (LTEA) Assay for Nuclear factor erythroid 2-related factor 2 (NFE2L2) Transcription Factor using HepaRG (AID 2283527); settings: mRNA level, 48 h; actives raise or lower the signal;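 note: TaqMan qRT-PCR transcript level normalised to ACTB GAPDH and POLR2A housekeeping genes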
Procedure, shortened: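 Human liver HepaRG line treated in duplicate for 48 h with an eight-point series topping at 100 uM. Gene expression of NFE2L2 by qRT-PCR, bidirectionally fitted against the vehicle control.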

[5] = read-out: succinate dehydrogenase complex iron sulfur subunit B (SDHB), SDHB (gene 6390); assay: LTEA_HepaRG_SDHB: Life Technologies and Expression Analysis (LTEA) Assay for succinate dehydrogenase complex iron sulfur subunit B (SDHB) using HepaRG (AID 2283528); settings: mRNA level, 48 h; actives raise or lower the signal
Procedure, shortened: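 HepaRG, 48 h exposure, 8-pt half-log series from 100 uM in 0.5% DMSO, duplicates. Readout: SDHB mRNA by Fluidigm qRT-PCR vs housekeeping genes; bidirectional fit relative to DMSO.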

[6] = read-out: Signal transducer and activator of transcription 3 (Homo sapiens) (UniProt P40763); assay: LTEA_HepaRG_STAT3: Life Technologies and Expression Analysis (LTEA) Assay for Signal transducer and activator of transcription (STAT3) using HepaRG (AID 2283529); settings: mRNA level, 48 h; actives raise or lower the signal
Procedure, shortened: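 In this transcriptional endpoint, HepaRG cultures receive test chemicals at up to 100 uM for 48 h, tested in duplicate. STAT3 mRNA is normalized to ACTB, GAPDH and POLR2A.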

[7] = read-out: solute carrier (SLCO1B1), SLCO1B1 (gene 10599); assay: LTEA_HepaRG_SLCO1B1: Life Technologies and Expression Analysis (LTEA) Assay for solute carrier (SLCO1B1) using HepaRG (AID 2283530); settings: mRNA level, 48 h; actives raise or lower the signal
Procedure, shortened: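 Gain or loss of SLCO1B1 mRNA is fitted against the 0.5% DMSO vehicle in human HepaRG liver cells treated 48 h at up to 100 uM in half-log steps. Expression comes from qRT-PCR normalized to endogenous controls.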

[8] = read-out: sulfotransferase 2A1 (SULT2A1), SULT2A1 (gene 6822); assay: LTEA_HepaRG_SULT2A1: Life Technologies and Expression Analysis (LTEA) Assay for sulfotransferase 2A1 (SULT2A1) using HepaRG (AID 2283531); settings: mRNA level, 48 h; actives raise or lower the signal
Procedure, shortened: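 Cells were plated and cultured 48 h, switched to serum-free induction medium, then dosed in duplicate for 48 h (8 concentrations, max 100 uM). RNA was isolated and SULT2A1 expression measured by qRT-PCR; gain or loss of signal fitted relative to DMSO.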

[9] = read-out: Transforming Growth Factor (TGFA), TGFA (gene 7039); assay: LTEA_HepaRG_TGFA: Life Technologies and Expression Analysis (LTEA) Assay for Transforming Growth Factor (TGFA) using HepaRG (AID 2283532); settings: mRNA level, 48 h; actives raise or lower the signal
Procedure, shortened: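 Gene expression of TGFA was quantified by qRT-PCR after human HepaRG cells were treated for 48 h with test chemicals (eight concentrations, highest 100 uM, 0.5% DMSO). Activity in either direction was fitted relative to DMSO.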

[10] = read-out: Transforming Growth Factor (TGFB1), TGFB1 (gene 7040); assay: LTEA_HepaRG_TGFB1: Life Technologies and Expression Analysis (LTEA) Assay for Transforming Growth Factor (TGFB1) Transporter using HepaRG (AID 2283533); settings: mRNA level, 48 h; actives raise or lower the signal
Procedure, shortened: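 Expression change of TGFB1 in human HepaRG cells is measured after a 48 h chemical exposure, up to 100 uM in 0.5% DMSO vehicle. Curves are fitted in both directions relative to the DMSO baseline.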

TIMP1, TIMP1 (gene 7076) = assay: LTEA_HepaRG_TIMP1: Life Technologies and Expression Analysis (LTEA) Assay for TIMP1 using HepaRG (AID 2283534); settings: mRNA level, 48 h; actives raise or lower the signal;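 note: TaqMan qRT-PCR signal normalized to ACTB GAPDH and POLR2A housekeeping genes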
Procedure, shortened: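 We dosed human liver HepaRG cultures for 48 hours with up to 100 uM test chemical and measured TIMP1 expression by qRT-PCR. Activity in either direction is fitted relative to the 0.5% DMSO vehicle.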

[11] = read-out: Tumor necrosis factor receptor 1 (TNFRSF1A), TNFRSF1A (gene 7132); assay: LTEA_HepaRG_TNFRSF1A: Life Technologies and Expression Analysis (LTEA) Assay for Tumor necrosis factor receptor 1 (TNFRSF1A) using HepaRG (AID 2283535); settings: mRNA level, 48 h; actives raise or lower the signal
Procedure, shortened: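 Expression of TNFRSF1A in human HepaRG liver cells was measured by qRT-PCR 48 h after chemical dosing (maximum 100 uM). Bidirectional curve fitting used 0.5% DMSO as baseline.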

[12] = read-out: Thyroid Hormone Responsive (THRSP), THRSP (gene 7069); assay: LTEA_HepaRG_THRSP: Life Technologies and Expression Analysis (LTEA) Assay for Thyroid Hormone Responsive (THRSP) using HepaRG (AID 2283536); settings: mRNA level, 48 h; actives raise or lower the signal
Procedure, shortened: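 Cell model: human HepaRG, approx. 100,000 cells/well, 0.5% DMSO vehicle. Exposure lasts 48 h; phenobarbital 1 mM serves as induction positive control. Gene expression is measured by qRT-PCR against three endogenous control genes.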

[13] = read-out: Cellular tumor antigen p53 (Homo sapiens) (UniProt P04637); assay: LTEA_HepaRG_TP53: Life Technologies and Expression Analysis (LTEA) Assay for Tumor Protein P53 (TP53) using HepaRG (AID 2283537); settings: mRNA level, 48 h; actives raise or lower the signal
Procedure, shortened: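 HepaRG, 48 h exposure, top 100 uM, half-log 8-point, 0.5% DMSO vehicle, duplicates. Read: TP53 mRNA by TaqMan qRT-PCR, normalised to ACTB/GAPDH/POLR2A; bidirectional fit vs DMSO.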

[14] = read-out: UDP glucuronosyltransferase (UGT1A1), UGT1A1 (gene 54658); assay: LTEA_HepaRG_UGT1A1: Life Technologies and Expression Analysis (LTEA) Assay for UDP glucuronosyltransferase (UGT1A1) using HepaRG (AID 2283538); settings: mRNA level, 48 h; actives raise or lower the signal
Procedure, shortened: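 HepaRG, 48 h chemical exposure (top 100 uM, half-log 8-pt, 0.5% DMSO vehicle), duplicate wells; qRT-PCR (TaqMan, Fluidigm array) for UGT1A1 mRNA, housekeeping-normalized; bidirectional curve fit vs DMSO baseline.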

[15] = read-out: UDP glucuronosyltransferase (UGT1A6), UGT1A6 (gene 54578); assay: LTEA_HepaRG_UGT1A6: Life Technologies and Expression Analysis (LTEA) Assay for UDP glucuronosyltransferase (UGT1A6) using HepaRG (AID 2283539); settings: mRNA level, 48 h; actives raise or lower the signal
Procedure, shortened: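 Endpoint is UGT1A6 transcript induction or loss in a human liver cell line, quantified by TaqMan qRT-PCR 48 h after dosing. Concentrations ran from 100 uM downward in half-log steps in 0.5% DMSO; activity was fitted in both directions versus vehicle.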

[16] = read-out: X-box binding protein 1 (XBP1), XBP1 (gene 7494); assay: LTEA_HepaRG_XBP1: Life Technologies and Expression Analysis (LTEA) Assay for X-box binding protein 1 (XBP1) using HepaRG (AID 2283540); settings: mRNA level, 48 h; actives raise or lower the signal
Procedure, shortened: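 Human HepaRG monolayers receive test chemical for 48 h across an eight-point half-log series starting at 100 uM. XBP1 mRNA gain or loss is scored against DMSO by qRT-PCR.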

[17] = read-out: NAD(P)H dehydrogenase [quinone] 1 (NQO1), NQO1 (gene 1728); assay: LTEA_HepaRG_NQO1: Life Technologies and Expression Analysis (LTEA) Assay for NAD(P)H dehydrogenase [quinone] 1 (NQO1) using HepaRG (AID 2283526); settings: mRNA level, 48 h; actives raise or lower the signal
Procedure, shortened: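 qRT-PCR read-out (Fluidigm TaqMan), normalized to three housekeeping genes, after 48 h chemical exposure of HepaRG cells. Concentrations: eight points, top 100 uM, half-log steps, 0.5% DMSO vehicle. Gain or loss of signal fitted relative to DMSO.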

[18] = LTEA_HepaRG_LDH_cytotoxicity: Cytotoxicity Assessment in the Life Technologies and Expression Analysis (LTEA) Assay (AID 2283563; active = hit-call score of the fitted dose curve at least 0.9, where 1 is the maximum)
Procedure, shortened: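 Human HepaRG hepatic cells are treated with test chemicals for 48 h at up to 100 uM in 0.5% DMSO. Cytotoxicity is scored from medium LDH against the vehicle control.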

[19] = ATG_XTT_Cytotoxicity: Cytotoxicity Assessment in the Attagene TRANS-FACTORIAL HepG2 Assay (AID 2283584; active = hit-call score of the fitted dose curve at least 0.9, where 1 is the maximum)
Procedure, shortened: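 Transfect HepG2 with GAL4-UAS reporter units, dose compound, incubate 24 h, then measure viable cell number by XTT. Fit concentration response against DMSO baseline.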

Measured: AC50

Chain of Cellular tumor antigen p53 (Homo sapiens) (P04637 whole entry, looked up): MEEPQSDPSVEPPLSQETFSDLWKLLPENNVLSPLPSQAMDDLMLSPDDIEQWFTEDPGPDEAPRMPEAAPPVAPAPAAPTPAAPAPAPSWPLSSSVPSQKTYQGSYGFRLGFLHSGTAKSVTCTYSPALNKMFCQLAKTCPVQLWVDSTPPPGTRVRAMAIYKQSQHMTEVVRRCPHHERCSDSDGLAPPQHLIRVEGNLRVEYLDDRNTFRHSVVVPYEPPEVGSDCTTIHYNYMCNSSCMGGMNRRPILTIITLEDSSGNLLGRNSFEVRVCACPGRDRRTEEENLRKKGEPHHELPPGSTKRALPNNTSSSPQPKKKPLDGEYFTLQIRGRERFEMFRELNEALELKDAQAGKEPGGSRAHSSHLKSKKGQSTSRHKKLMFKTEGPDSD
Chain of Nuclear factor erythroid 2-related factor 2 (Homo sapiens) (Q16236 whole entry, looked up): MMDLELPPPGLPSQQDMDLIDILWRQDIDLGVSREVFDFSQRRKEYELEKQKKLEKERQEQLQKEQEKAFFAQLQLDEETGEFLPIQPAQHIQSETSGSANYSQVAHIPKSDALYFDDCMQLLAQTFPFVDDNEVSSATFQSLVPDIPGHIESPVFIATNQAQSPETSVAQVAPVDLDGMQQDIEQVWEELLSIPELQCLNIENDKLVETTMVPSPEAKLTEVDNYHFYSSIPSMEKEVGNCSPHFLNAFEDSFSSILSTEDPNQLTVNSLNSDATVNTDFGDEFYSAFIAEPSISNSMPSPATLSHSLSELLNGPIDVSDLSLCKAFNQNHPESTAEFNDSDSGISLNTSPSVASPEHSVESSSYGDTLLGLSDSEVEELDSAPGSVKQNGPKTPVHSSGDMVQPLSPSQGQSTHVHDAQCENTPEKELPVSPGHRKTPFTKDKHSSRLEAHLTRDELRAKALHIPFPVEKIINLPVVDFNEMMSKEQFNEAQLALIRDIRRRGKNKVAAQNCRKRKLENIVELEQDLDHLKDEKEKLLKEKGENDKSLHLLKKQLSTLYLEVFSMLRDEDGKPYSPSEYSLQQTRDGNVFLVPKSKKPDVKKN
Chain of Signal transducer and activator of transcription 3 (Homo sapiens) (P40763 whole entry, looked up): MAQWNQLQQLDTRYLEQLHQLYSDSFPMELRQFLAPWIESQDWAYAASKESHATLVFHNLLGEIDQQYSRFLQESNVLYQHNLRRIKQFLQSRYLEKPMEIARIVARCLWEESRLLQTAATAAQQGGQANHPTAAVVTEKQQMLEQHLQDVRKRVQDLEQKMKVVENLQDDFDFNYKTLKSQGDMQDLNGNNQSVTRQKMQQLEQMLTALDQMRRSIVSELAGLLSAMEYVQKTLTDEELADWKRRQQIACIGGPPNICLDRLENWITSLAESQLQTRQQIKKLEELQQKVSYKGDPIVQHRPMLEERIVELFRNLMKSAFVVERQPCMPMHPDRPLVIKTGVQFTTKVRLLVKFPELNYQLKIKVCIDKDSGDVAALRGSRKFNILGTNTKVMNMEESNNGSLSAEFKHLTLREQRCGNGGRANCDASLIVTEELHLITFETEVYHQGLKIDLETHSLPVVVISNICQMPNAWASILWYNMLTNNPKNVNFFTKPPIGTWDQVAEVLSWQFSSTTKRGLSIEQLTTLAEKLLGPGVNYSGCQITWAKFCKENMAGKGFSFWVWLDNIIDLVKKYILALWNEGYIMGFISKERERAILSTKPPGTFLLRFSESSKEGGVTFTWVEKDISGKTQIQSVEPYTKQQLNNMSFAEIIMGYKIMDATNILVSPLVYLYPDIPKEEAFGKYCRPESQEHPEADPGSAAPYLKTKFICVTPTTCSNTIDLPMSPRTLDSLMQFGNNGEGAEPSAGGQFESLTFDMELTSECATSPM

CCCc1ccccc1
not listed: [17] | [18] | [19]
inactive: all other assays above

O=S(=O)(O)c1ccc(N=Nc2c(O)ccc3cc(S(=O)(=O)O)ccc23)cc1
not listed: [13] | [18] | [19]
inactive: all other assays above

OCc1ccccc1
not listed: [13] | [19]
inactive: all other assays above

Cn1cc[nH]c1=S
not listed: [18]
inactive: all other assays above

CCCCC(CC)C(=O)OCCOCCOCCOC(=O)C(CC)CCCC (stereo unspecified)
active: [11] 78.2 µM
not listed: [17] | [19]
inactive: all other assays above

CCOc1ccc2[nH]cc(C(=O)NCc3ccccc3)c(=O)c2n1
not listed: [13] | [18] | [19]
inactive: all other assays above

CCCCCCCC/C=C\CCCCCCCC(=O)OC[C@@H](O)[C@H]1OC[C@H](O)[C@H]1O
inactive: all assays above
